This passage reports inhibition results from PubChem BioAssay AID1906 (The Scripps Research Institute Molecular Screening Center, 2009).

Out of some 300,000 compounds screened, about 1,500 (0.5%) were called active. This is one part of a sample in which actives are shown more often than they occur. A number with no mark means an inactive call.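 The calls were made as follows: active = inhibition above the mean of all tested compounds plus 3 SD, set per screening campaign (cut at about 17% in these data); inactive = the rest.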

In general, inhibition refers to the relative decrease from the control value, in per cent.

This assay has as its system cathepsin L1 (Fasciola hepatica). In words: CTSL1 protease inhibition, fluke enzyme – biochemical, QFRET, fluorogenic peptide substrate, counter-screen for PFM18AAP inhibitor project, primary screen (AID 1906).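 Also: 0% = plate median of test compound wells and 100% = 1 µM Z-Phe-Ala-diazomethylketone.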 Particulars: recombinant F. hepatica cathepsin L1, Z-Leu-Arg-MCA fluorescence; at 5.96 µM; hits give high values. In general terms: Counterscreens check selectivity or assay interference.
Regarding `COC(=O)c1scc(S(=O)(=O)C(C)(C)C)c1-n1cccc1`, the inhibition is -3.59%.

As to `CC(OC(=O)CNC(=O)c1cccc(F)c1)C(=O)NC1CCCCC1C` (centres undefined), the inhibition was 46.5% (active).

On to `CCn1cc(C(=O)N2CCN(C3CCCCC3)CC2)c2cc(OC)c(OC)cc2c1=O`, for which the inhibition was 20.3% (active).

`CC12CCC(=O)N1C(C(=O)Nc1ccc(F)c(F)c1F)CS2` (centres undefined): the inhibition is 2.04%.

For the compound `COCCCN(C(=S)Nc1c(C)cc(C)cc1C)C(C)c1ccncc1` (centres undefined), the inhibition is -2.52%.

For the compound `O=C(COC(=O)c1cc(S(=O)(=O)N2CCCCC2)ccc1Cl)NCc1ccco1`, the inhibition was -8.1%.

Regarding `CN(c1ccccc1)S(=O)(=O)c1ccc2[nH]c(=O)[nH]c2c1`, the inhibition was -6.38%.

Regarding `CC(=O)c1ccccc1NC(=O)CC1(CC(=O)O)CCCCC1`, the inhibition was 2.79%.

`O=c1c2ccccc2cnn1Cc1n[nH]c(=S)n1-c1ccccc1F`: the inhibition is -4.23%.

As to `Cc1cccc2sc(N(CCCN(C)C)C(=O)CCS(=O)(=O)c3ccccc3)nc12`, the inhibition is 28.5% (active).

As for `O=C(O)CSCC(=O)Nc1ccc(C(F)(F)F)cc1`, the inhibition is -1.45%.

`Cc1ccc(NC(=O)Nc2cccnc2)cc1`: the inhibition was -1.42%.

Regarding `COC(=O)C1(CCSC)NC(c2ccc(OC)cc2OC)C2C(=O)N(c3cccc(C(C)=O)c3)C(=O)C21` (centres undefined), the inhibition was -14.2%.

On to `Cc1cc(=O)[nH]c(S)c1C#N`, for which the inhibition is 3.28%.

For the compound `O=C(CCl)Nc1cccc(CP(=O)(c2ccccc2)c2ccccc2)c1`, the inhibition is 72% (active).

Consider `CN(C)C(CNC(=O)c1cccc(S(=O)(=O)Nc2ccc(Br)cc2)c1)c1ccco1` (centres undefined), for which the inhibition was -0.56%.

As for `CNc1nc(SC)nc(N(C#N)CC(=O)OC)n1`, the inhibition is 42.3% (active).

For `CN(CC(=O)Nc1cccc(F)c1)C(=O)C1CSC2(C)CCC(=O)N12` (centres undefined), the inhibition was -4.97%.

As to `CCOC(=O)c1sc(NC(=O)CCN2CCOCC2)c(C(=O)OCC)c1C`, the inhibition was 4.35%.

For the compound `CC(N=Cc1nc(-c2ccccc2)oc1O)c1ccccc1` (centres undefined), the inhibition is 1.73%.

Take `N#Cc1c(N2CCCCC2)nc(N)c2c(N)nc(SCC(=O)O)cc12`: the inhibition was 1.83%.

Regarding `COc1cc2ccccc2cc1C(=O)N(CCN(C)C)c1nc2c(F)cccc2s1`, the inhibition was 3.44%.

Take `CCn1cnc2scc(-c3ccc(C)c(C)c3)c2c1=O`: the inhibition was 0.4%.

Regarding `Cc1ccc(C2C(C#N)C(C#N)N3CCCN23)cc1` (centres undefined), the inhibition was 1.37%.

As to `CCCCC(=O)Nc1nnc(S(=O)(=O)N(C)Cc2ccco2)s1`, the inhibition was -1.17%.

`CCc1ccccc1NC(=O)CSc1nnc([C@@H](NC(=O)OC(C)(C)C)C(C)C)o1`: the inhibition was 25.9% (active).

Regarding `CCOC(=O)c1cc2cc3ccccc3cc2oc1=O`, the inhibition is 0.07%.

With `COC(C/C=C/C(=O)[C@@H](C)OCc1ccccc1)OC`, the inhibition was -1.49%.

Take `CCCc1nnc(SCC(=O)Nc2ccc(C(=O)OCC)cc2)o1`: the inhibition is 22.8% (active).

On to `Cc1ncn(C23CC4CC(CC(O)(C4)C2)C3)n1`, for which the inhibition is 23.6% (active).

As for `N#Cc1nc(N)nc(N(c2ccccc2)c2ccccc2)n1`, the inhibition was 56.4% (active).

Take `CS(=O)(=O)c1ccc(Cl)c(NC(=O)COC(=O)c2ncc(Cl)c(Cl)c2Cl)c1`: the inhibition was -5.36%.

Turning to `CCc1cccc(NC(=O)CCC(=O)O)c1`, the inhibition is -3%.

Consider `O=C(CCl)NNc1cccc(Cl)n1`, for which the inhibition was 87.5% (active).

On to `CCOc1cc(C2/C(=C(/O)c3ccc(S(=O)(=O)N4CCCCC4)cc3)C(=O)C(=O)N2CCOC)ccc1O` (centres undefined), for which the inhibition is 2.14%.

For the compound `CC1=NNC(=O)C1CC(=O)N/N=C/c1ccncc1` (centres undefined), the inhibition was 2.89%.

Take `Cc1cccc(-n2c(C)cc(/C=N/NC(N)=S)c2C)c1`: the inhibition is 35.5% (active).

Turning to `COc1ccc(Cl)cc1C(=O)NCc1cn(C)nc1C`, the inhibition is -1.11%.

On to `CCOC(=O)c1c(-c2ccc(C)cc2)csc1/N=C(\C)C1=C(O)c2ccccc2C1=O`, for which the inhibition was 1.32%.

Consider `COC(=O)Nc1ccc(S(=O)(=O)Nc2cc(OC)nc(OC)n2)cc1`, for which the inhibition is 2.38%.

Take `COc1ccc(-n2nc(C(=O)NCC(=O)N3CCN(c4ccccc4OC)CC3)c3ccccc3c2=O)c(OC)c1`: the inhibition was 0.09%.

Take `COc1ccc(CNC(=O)COC(=O)/C=C/c2ccc(S(=O)(=O)N3CCOCC3)cc2)cc1`: the inhibition is 0.44%.

Turning to `CC(C)Nc1nc(N(c2ccccc2)c2ccccc2)nc(-n2ccnc2)n1`, the inhibition is -0.83%.

On to `CCn1c(SCC(=O)NC2=NCCS2)nnc1C(C)NC(=O)c1ccccc1F` (centres undefined), for which the inhibition is -7.21%.

As to `Cc1c(C(=O)OC(C)C)sc(NC(=O)c2cccnc2)c1C#N`, the inhibition was 2.51%.

Consider `Cc1ccc(C(=O)COC(=O)CCN2C(=O)C3C4CCC(C4)C3C2=O)cc1C` (centres undefined), for which the inhibition is 8.56%.

Consider `CC(=O)N1C(=O)/C(=C2\SC(=S)N(NC(=O)c3ccc(O)cc3)C2=O)c2ccccc21`, for which the inhibition was 20.6% (active).

Turning to `C/C(=N\NC(=O)c1ccc2ccccc2c1)c1cccnc1`, the inhibition was 0.17%.

`O=c1[nH]c(SCc2cccc(F)c2)nc2ccccc12`: the inhibition was -0.09%.

Turning to `CC(Oc1ccc(F)cc1)C(=O)Nc1ccccc1C(=O)NC1CC1` (centres undefined), the inhibition is -1.06%.

Take `Cc1cc(C(F)F)nn1CC(=O)NC1CCCCCC1`: the inhibition is -2.79%.

`O=C(O)CC(c1ccccc1F)N1Cc2ccccc2C1=O` (centres undefined): the inhibition is 0.38%.

As for `CCc1noc(C)c1C(=O)NNC(=O)c1ccc(F)cc1`, the inhibition is 18.8% (active).

On to `COc1ccc(C=C(C#N)C#N)c(CSc2ccccn2)c1`, for which the inhibition is -4.15%.

With `O=C(Nc1ccc(-c2nnc(-c3ccccc3)o2)cc1)C1CCCO1` (centres undefined), the inhibition was 0.12%.

With `CCOC(=O)C(C)n1nc(-c2ccccc2)c2ccccc2c1=O` (centres undefined), the inhibition was 3.78%.

Take `Cc1cc(NC(=O)CCC(=O)N(Cc2ccccc2)C(C(=O)NC2CCCC2)c2ccc(C)o2)no1` (centres undefined): the inhibition is 29.5% (active).

Turning to `C=CCSc1nsc(NC(=O)Nc2cccc(C(C)=O)c2)n1`, the inhibition is 3.26%.

`COc1ccc(C(=O)NC(=S)N2CCNC(=O)C2CC(=O)OC(C)C)cc1` (centres undefined): the inhibition was -3.41%.

Consider `Cc1ccc(NC(=S)N(CCCN2CCC(C)CC2)Cc2ccco2)cc1`, for which the inhibition is -0.39%.

Turning to `Cc1ccccc1OCc1nnc(SCC(=O)N2c3ccccc3Sc3ccc(Cl)cc32)o1`, the inhibition is 1.54%.

For the compound `CC(C)Cc1nnc(NC(=O)CCC(=O)Nc2ccc3cn[nH]c3c2)s1`, the inhibition is -6.53%.

Regarding `COc1ccc(CNC(=O)C(Cc2ccccc2)n2cccc2)cc1` (centres undefined), the inhibition was 2.08%.

With `Cc1ccc(Cl)c(NC(=O)CN2CCN(C=O)CC2)c1`, the inhibition was -5.16%.

`Cc1cc(=O)[nH]c2nnnn12`: the inhibition was 0.51%.

For the compound `CCSc1nsc(NC(=O)Nc2cccc(C(C)=O)c2)n1`, the inhibition is 18.9% (active).

As for `COc1ccc(CNC(=O)C2(CC3CC(c4ccccc4)=NO3)CCN(C(=O)c3cccc(O)c3)CC2)cc1` (centres undefined), the inhibition is -1.66%.

With `CCOC(=O)NN1C(=O)c2ccccc2NC1c1cccc(O)c1` (centres undefined), the inhibition is 7.1%.

Consider `CC(=O)c1ccc(NC(=O)Cn2c(=O)oc3ccccc32)cc1`, for which the inhibition was 5.59%.

Regarding `Cc1cc(C)cc(OCc2nnc(SCC(=O)Nc3ccccc3)o2)c1`, the inhibition is 2.58%.

With `CCC(NC(=O)c1ccccc1NC(=O)c1ccccc1)C(=O)NNC(=O)CSc1nc2ccccc2o1` (centres undefined), the inhibition is 31.7% (active).

For the compound `COc1ccc(NC(=O)CN(C)C(=O)CNC(=O)C2CCCCC2)cc1`, the inhibition was -1.07%.

`CCC(C)NC(=O)c1cc(Cl)ccc1OC` (centres undefined): the inhibition is 0.5%.

Turning to `COc1ccc(COC(=O)NC(C(=O)O)c2ccccc2)cc1` (centres undefined), the inhibition is 0.08%.

For `CCn1cc(C(=O)N2CCN(Cc3ccc4c(c3)OCO4)CC2)c2cc(OC)c(OC)cc2c1=O`, the inhibition was 7.48%.

As to `Oc1oc(-c2ccccc2Br)nc1/C=N/c1ccccn1`, the inhibition is 53.9% (active).

`Cc1ccc(C)c(Cn2nnc3c(=O)[nH]c(C(=O)Nc4ccc(F)cc4)nc32)c1`: the inhibition was 0.39%.

As for `Cc1cccc(-n2c(C)cc(/C=N\NC(=O)c3cccs3)c2C)c1`, the inhibition is -1.99%.

Take `Cc1ccc(O/C=C2\OC(=O)c3ccccc32)cc1`: the inhibition is 2.38%.

Turning to `Cc1ccc2oc(=O)c3cnn(CC(=O)N4CCCCCC4)c3c2c1`, the inhibition was -4.76%.

As for `O=C(Cc1c(O)c2ccccc2[nH]c1=O)NCc1ccccc1`, the inhibition was 0.35%.

Consider `CC(=O)NN1C(=O)c2ccccc2NC1c1ccccc1` (centres undefined), for which the inhibition was 0.11%.

Turning to `O=C(CSc1nc2ccccc2o1)N/N=C/c1ccccc1C(=O)O`, the inhibition is -1.26%.

On to `O=C(O)CSCC(=O)Nc1cccc(C(F)(F)F)c1`, for which the inhibition is 16.9% (active).

Turning to `O=C1c2ccccc2-c2ncnc3c(N4CCOCC4)cc(N4CCOCC4)c1c23`, the inhibition is 3.65%.

For the compound `O=C(CSc1nc2ccccc2[nH]1)N/N=C/C=C\c1ccccc1[N+](=O)[O-]`, the inhibition was 4.39%.

Consider `COC(C[C@@H]1O[C@@H]1C(=O)[C@@H](C)OCc1ccccc1)OC`, for which the inhibition was 9.96%.

In the case of `CC1CN/C(=C\C(=O)c2ccc(Br)cc2)C(=O)N1` (centres undefined), the inhibition was 0.61%.

In the case of `COc1cccc(OCc2nnc3n2N=C(c2ccccc2)C(CC(=O)O)S3)c1` (centres undefined), the inhibition was -0.13%.

Turning to `CC(=O)c1cccc(NC(=S)N2CCN(S(C)(=O)=O)CC2)c1`, the inhibition was -1.96%.

With `Cc1cc(CNC(=O)C2CCC(=O)N(CCc3ccc(Cl)cc3)C2)no1` (centres undefined), the inhibition is 1.95%.

For the compound `CN(C)C(CNC(=O)c1cccc(C#N)c1)c1ccco1` (centres undefined), the inhibition was 22.2% (active).

Consider `COC(=O)C1=C(NC(=O)C(C)(C)C)CCS1`, for which the inhibition is -1.55%.

With `C#CCOCCOCCOCCNc1nc(N2CCN(C(=O)C([C@@H](C)CC)n3cc(C(N)COC(=O)C(F)(F)F)nn3)CC2)nc(N2CCN(C(=O)[C@H](Cc3ccc(O)cc3)n3cc(C(N)[C@H](C)CC)nn3)CC2)n1` (some centres undefined), the inhibition is -2.06%.
